Most compounds without a hit are left out; they make up all but 2.1% or so of the library.
m-calpain inh: blocks pig calpain II enzyme activity; purified calpain II, fluorogenic peptide substrate, 30 min; inhibition, % at 16 µM; 0.37% of 220,000 active; AID 1236;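 active means inhibition above about 50%, limit read from the data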
HMGR II inh: inhibitors of class II HMG-CoA reductase from Enterococcus faecalis; 0.41% of 190,000 active; purified E. faecalis HMGR, NADPH absorbance 340 nm kinetic; AID 1066; inhibition, % at 10 µM;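 active means inhibition above a set limit, the median over all tested compounds plus 3 SD, cut at about 9.5% in these data; inconclusive means no clear call, values can overlap the other calls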;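 further: enzyme runs in reverse so mevalonate oxidation gives rising NADPH absorbance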
HSV replic up: increases HSV replication in cells. maximum fold increase. HSV replication augmentation in cells, fold increase. 0.005% of 220,000 active; in the data active means maximum fold increase above about 1.5; inconclusive means no clear call, values can overlap the other calls; tested in PC3 cells
ROMK mod: human ROMK K+ channel modulation, primary screen | 2% of 130,000 active | Tet-inducible ROMK, thallium flux fluorescence; actives lie on both sides | B-score at 10 µM;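 active means signal ratio slope over the read window, or its plate-corrected B-score, at least 3 SD from the plate mean, either direction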;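 further: B-score of the F/F0 ratio slope over 7 to 12 s after thallium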
Target sequence (P48048 whole entry, looked up): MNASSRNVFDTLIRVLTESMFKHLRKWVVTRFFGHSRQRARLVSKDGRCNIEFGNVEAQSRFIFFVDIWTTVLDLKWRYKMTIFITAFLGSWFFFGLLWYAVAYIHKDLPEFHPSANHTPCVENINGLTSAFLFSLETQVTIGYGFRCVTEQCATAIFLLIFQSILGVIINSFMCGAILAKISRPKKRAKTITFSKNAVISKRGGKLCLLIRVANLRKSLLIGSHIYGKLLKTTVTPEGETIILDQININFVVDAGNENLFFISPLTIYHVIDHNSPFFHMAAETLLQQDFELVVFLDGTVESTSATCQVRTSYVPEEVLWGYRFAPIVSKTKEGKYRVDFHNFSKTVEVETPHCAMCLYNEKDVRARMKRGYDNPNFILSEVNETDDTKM
Arbovirus anti: arbovirus infection inhibition; 0.37% of 200,000 active; arbovirus infection cell-based antiviral screen; inhibition, % at 10 µM; in the data active means inhibition above about 30%
ROMK hit retest: human ROMK channel modulation, retest confirmation; shares compounds with ROMK mod; AID 1917; normalized thallium flux (F/F0 slope) at 10 µM; 54% of 3,000 active; ROMK thallium flux, fluorescence ratio; active compounds read low;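 active means Flux at 10 µM at least 3 SD below or above vehicle control mean in one or both replicates; inconclusive means no clear call, values can overlap the other calls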
Of the large screens only hits and unclear results are named; the others gave an inactive call (follow-up assays come after a bar, where shown).

CCCCOC(=O)Cn1c2ccc(OC)cc2c2nc3ccccc3nc21	ROMK mod -4.19 | ROMK hit retest 0.0563
Cc1cc(/C=N/NC(=O)c2cccs2)c(C)n1-c1ccccc1	ROMK mod 3.82 | ROMK hit retest inactive
CCN(CC)S(=O)(=O)c1ccc(C)c(NC(=O)Cn2cnc3cc([N+](=O)[O-])ccc3c2=O)c1	ROMK mod 2.91 | ROMK hit retest inconclusive
Cc1cccc(C)c1OCC(=O)Nc1ccc(N2CCOCC2)cc1	none
Cc1sc(NC(=O)CCCC(=O)O)c(C#N)c1C	none (no result: ROMK mod) | ROMK hit retest inactive
Cc1cc(C)n2c(SCC(=O)NC3CCCCC3)nnc2n1	none
Cc1cc(=O)[nH]c(SCc2cccc(Br)c2)n1	none
O=C(O)c1cc(N2C(=O)C3CC=CCC3C2=O)ccc1NCc1cccnc1 (configuration not stated)	ROMK mod 2.6 (no result: HSV replic up) | ROMK hit retest inactive
CC1(C)CC(=O)C=C(NCCN2CCN(C(=S)NC3CCCCC3)CC2)C1	none (no result: HMGR II inh, ROMK mod, Arbovirus anti)
Cc1noc(C)c1-c1nnc(-c2ccc(OC(F)(F)F)cc2)o1	none (no result: HMGR II inh, ROMK mod, Arbovirus anti)
CCOc1ccc(NC(=O)CNC(=O)c2cccs2)cc1	none
COc1ccc(NC(=S)NCCCCCC(=O)C[N+](=O)[O-])cc1	ROMK mod 1.1 | ROMK hit retest inactive
Cc1cc(N2CCN(C)CC2)nc2ccc(NC(=S)NCc3cccs3)cc12	none
O=C(Cn1cc[n+](CC(=O)c2ccc(Cl)cc2Cl)c1)c1ccc(Cl)cc1Cl	ROMK mod -3 (no result: HMGR II inh, Arbovirus anti) | ROMK hit retest inactive
Cc1cccc(N2C(=O)/C(=C\c3ccc(C(=O)O)cc3)c3ccccc3C2=O)c1	ROMK mod -6.4 | ROMK hit retest 0.046
COc1cc(/C=C2\SC(=S)N(NS(=O)(=O)c3ccccc3)C2=O)ccc1O	HSV replic up inconclusive (no result: HMGR II inh, ROMK mod, Arbovirus anti) | ROMK hit retest 0.041
CN(C)CCCN(C(=O)c1ccco1)c1nc2ccc(Br)cc2s1	none
Cc1nc2c(C(=O)NCCc3ccccc3)c[nH]n2c(=O)c1Cl	none (no result: ROMK mod)
CSc1ccc(/C=C(\NC(=O)c2ccccc2)C(=O)NN)cc1	none (no result: HMGR II inh, ROMK mod, Arbovirus anti) | ROMK hit retest inactive
Cc1cc(/C=N/NC(=O)C(O)(c2ccccc2)c2ccccc2)c(C)n1-c1ccccc1	ROMK mod 2.74 | ROMK hit retest 0.097
O=C1N(Cc2cccc(Cl)c2)C[C@@H]2C[C@@H](c3cccn3-c3cccnc3)N3CCC[C@@]123	ROMK mod -2.7 | ROMK hit retest 0.061
CC1=C(C(N)=O)C(c2cccs2)NC(=O)N1 (configuration not stated)	none (no result: HMGR II inh, ROMK mod, Arbovirus anti)
O=C(O)COc1ccc(/C=N/NC(=O)c2ccc(-c3csc(Nc4ccc(Cl)cc4)n3)cc2)cc1	none (no result: HMGR II inh, ROMK mod, Arbovirus anti)
O=c1c([N+](=O)[O-])cc(C(F)(F)F)cn1Cc1c(Cl)cccc1Cl	none (no result: HSV replic up, ROMK mod) | ROMK hit retest inactive
O=c1[nH]c(CSc2nc3ccccc3[nH]2)nc2c1cnn2-c1ccccc1	ROMK mod -3.44 | ROMK hit retest 0.0529
Cn1c(Cc2ccc3c(c2)OCO3)nnc1SCC(=O)NC1CCCC1	none (no result: ROMK mod)
COC(=O)c1oc(-c2ccc(Cl)cc2)nc1C	none
N#C/C(=C\c1cccc([N+](=O)[O-])c1)c1nnc2n1CCCCC2	ROMK mod -4.4 | ROMK hit retest 0.046
Cc1ccc(/C=N/NC(=O)c2cccnc2)s1	none (no result: HMGR II inh, ROMK mod, Arbovirus anti)
O=C(NC(=S)N1CCN(Cc2ccc3c(c2)OCO3)CC1)c1ccc(Cl)cc1	none (no result: ROMK mod)
CC(C)Cc1csc(NC(=O)c2ccc(Br)cc2)c1C(=O)O	none (no result: HMGR II inh, ROMK mod, Arbovirus anti)
O=C(NNC1CC(=O)N(c2ccc(F)cc2)C1=O)c1cccnc1 (configuration not stated)	none (no result: HMGR II inh, Arbovirus anti)
CCN(CC)C(=O)C(=O)Nc1ccc(F)c(Cl)c1	none
COc1ccc(C2OC(=O)Cc3cc(OC)c(OC)cc32)cc1 (configuration not stated)	ROMK mod -2.5 | ROMK hit retest inactive
COC(=O)N/N=C/c1cc(C)n(-c2ccc(Br)cc2)c1C	none (no result: HMGR II inh, ROMK mod, Arbovirus anti) | ROMK hit retest inactive
O=P(OC1CCCCC1)(OC1CCCCC1)C(Nc1ccccc1)c1cccnc1 (configuration not stated)	none (no result: HMGR II inh, ROMK mod, Arbovirus anti) | ROMK hit retest inconclusive
CCCC(=O)Nc1ccccc1NC(=O)c1ccc(OC)cc1	none
Cc1cc(Br)cn2ccnc12	ROMK mod 1.2 (no result: HSV replic up) | ROMK hit retest inactive
Cc1ccc(C)c(NC(=O)COC(=O)CCC(=O)c2cccs2)c1	none
CCn1c(-c2cccs2)nc2ccccc21	none (no result: ROMK mod)
COC(=O)c1nc(-c2ccccc2)oc1N1CCOCC1	none

Bioassay records deposited in PubChem by several laboratories.
